Reference: PubChem BioAssay (NCI)
The panel holds about 83,000 compounds, 20% with a hit somewhere; the sample as a whole holds those more often.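 Cells were grown in 96-well plates and exposed to the test compound at a single concentration for 48 hours; results are reported as percent growth, with values below 10 considered active.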 Active and inactive are the calls of the source.

Each compound was assayed on MDA-MB-468 breast (assay: NCI-60 one-dose screen, 48 h (100 = growth as untreated, 0 = no growth, -100 = all killed)). Conditions: 10 µM unless noted.
`COc1cc(-c2nc3occn3c2-c2ccnc(NCCCNS(=O)(=O)c3ccc(O)cc3)n2)ccc1F` was tested, and the growth was 91.4% (inactive). In the case of `O=C1Nc2ccc(F)cc2/C1=N/c1nnc(Sc2ccccc2)s1`, the growth is reported as -0.912% (active). For `COc1cc(C(=O)/C=C/c2cc(-c3ccc4c(c3)OCO4)n[nH]2)cc(OC)c1OC`, the growth was 29.1% (inactive). For `c1ccc(-c2nc3sc(C(c4ccccc4)c4ccccc4)nn3c2-c2ccccc2)cc1`, the growth was 96.1% (inactive). `CCn1c2ccc(/C=N/N(C)S(=O)(=O)CCN(C)C)cc2c2cc(/C=N/N(C)S(=O)(=O)CCN(C)C)ccc21` was tested, and the growth was 40.4% (inactive). In the case of `COC(=O)Nc1nc2ccc(C(=O)c3ccccc3)cc2[nH]1`, the growth is reported as -13.7% (active). For `Nc1ccc(Cl)c2c(=O)c3ccccc3[nH]c12`, the growth was 34% (inactive). With `CN(C)CC(C(=O)c1ccccc1)c1ccccc1` (centres undefined) the growth was -47.8% (active). With `OCCCC1CCN(C(Cc2ccccc2)c2ccccc2)CC1` (centres undefined) the growth was 95.2% (inactive). In the case of `CNC(=O)c1cc(-c2ccc(NC(=O)Nc3ccc(N4CCOCC4)c(C(F)(F)F)c3)cc2)nc2cccnc12`, the growth is reported as 29% (inactive). For `O=[N+]([O-])c1ccc(S(=O)(=O)N2CCN(c3ccnc4cc(Cl)ccc34)CC2)c([N+](=O)[O-])c1`, the growth was 82.7% (inactive). For `CCCCC(CC)CN=C(N)NC(N)=NCCCCCCN=C(N)NC(N)=NCC(CC)CCCC` (centres undefined), the growth was -85.7% (active). In the case of `COc1cccc2c(=O)c3c(sc12)c(NCCCN)nc1ccccc13`, the growth is reported as -8% (active). For `Cc1cccc(C)c1NCc1nc(-c2ccccc2)n[nH]1`, the growth was 122% (inactive).
